The supplement of paper PMC3334620
Over roughly 33,000 sequences, “E-score (-0.5 to 0.5)” has its median near -0.012; the highest 2% begin near 0.29. The sample as a whole holds a higher share of the highest values than the screen did.

Biological target: T1, Ybr033w (UniProt P38073)
T1 sequence: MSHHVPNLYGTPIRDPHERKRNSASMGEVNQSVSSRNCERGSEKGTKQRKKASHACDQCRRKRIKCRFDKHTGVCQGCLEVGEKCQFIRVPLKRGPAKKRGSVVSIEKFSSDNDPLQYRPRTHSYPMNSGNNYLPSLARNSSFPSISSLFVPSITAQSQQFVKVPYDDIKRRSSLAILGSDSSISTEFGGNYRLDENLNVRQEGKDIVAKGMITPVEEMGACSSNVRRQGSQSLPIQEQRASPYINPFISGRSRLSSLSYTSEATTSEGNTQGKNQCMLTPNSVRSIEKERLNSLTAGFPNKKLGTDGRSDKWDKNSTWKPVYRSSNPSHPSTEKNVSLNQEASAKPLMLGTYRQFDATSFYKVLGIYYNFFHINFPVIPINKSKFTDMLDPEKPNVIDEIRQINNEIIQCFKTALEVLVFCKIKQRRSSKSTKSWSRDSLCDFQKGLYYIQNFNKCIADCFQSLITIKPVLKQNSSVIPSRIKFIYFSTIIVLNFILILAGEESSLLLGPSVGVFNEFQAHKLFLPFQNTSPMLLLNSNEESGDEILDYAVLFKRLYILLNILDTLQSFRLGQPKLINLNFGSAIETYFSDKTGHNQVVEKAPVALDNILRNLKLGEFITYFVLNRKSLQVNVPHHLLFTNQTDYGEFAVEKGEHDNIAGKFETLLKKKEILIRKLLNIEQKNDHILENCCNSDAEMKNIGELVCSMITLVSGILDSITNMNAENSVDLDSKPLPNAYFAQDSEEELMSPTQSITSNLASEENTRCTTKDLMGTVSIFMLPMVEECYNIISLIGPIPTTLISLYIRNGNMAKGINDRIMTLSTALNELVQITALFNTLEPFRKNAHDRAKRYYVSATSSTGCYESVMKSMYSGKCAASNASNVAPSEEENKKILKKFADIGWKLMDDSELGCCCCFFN
Assay: PBM E-score (8-mer binding enrichment) (E-score (-0.5 to 0.5)); higher = stronger / more preferred TF binding
Conditions: protein concentration: 200 nM; construct: GST-full length
Procedure: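 Universal 'all 10-mer' protein binding microarrays (Agilent AMADID 015681) probed with GST-tagged S. cerevisiae TFs (full-length or DBD) made by in vitro transcription/translation (PURExpress), about 100-200 nM. Bound TF was detected with fluorescent anti-GST. Each ungapped 8-mer (which stands for itself and its reverse complement) is scored by the PBM enrichment score (E-score), a modified Wilcoxon-Mann-Whitney statistic from -0.5 to +0.5, computed with the Universal PBM Analysis Suite. Scale: above 0.35 generally sequence-specific binding.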

| Sequence | PBM E-score |
| --- | --- |
| GAAAGTTA | 0.218 |
| ATCATTTA | 0.336 |
| AGAATATG | 0.229 |
| CCATTTAG | -0.056 |
| AATGTGAC | 0.0448 |
| CAGCAGAC | -0.106 |
| CTTTTCCA | -0.0875 |
| CTAATTTC | 0.181 |
| TATATTCA | 0.303 |
| TTAGTAAA | 0.301 |
| CATAATTC | -0.00123 |
| CGTCTTCC | -0.215 |
| AACAATTA | 0.366 |
| CAGACTTA | -0.189 |
| ATTTTGTC | 0.187 |
| AGGAAGAC | -0.214 |
| AGGATTAA | 0.361 |
| AACAGTGA | -0.0153 |
| GGGCTGAA | 0.0197 |
| ACAATTCG | 0.0965 |
| CAAGGTGA | -0.103 |
| GTCTAATA | 0.0847 |

| Sequence | PBM E-score |
| --- | --- |
| TCTCGACA | 0.0966 |
| CCGCGCAC | -0.0688 |
| GCTGCTAC | -0.175 |
| GATTATTA | 0.298 |
| AAAAATGA | 0.233 |
| AATTTACA | 0.134 |
| GGGTCCTA | -0.279 |
| CTATTAAA | 0.196 |
| AGTATTTA | 0.301 |
| ATTCTAGC | 0.0909 |
| TATAAACA | 0.247 |
| CAAATAAC | 0.214 |
| ACTATTGA | 0.243 |
| CACCAGTC | -0.196 |
| ATTATTTG | 0.335 |
| ATTTCTTG | 0.198 |
| AACTTAAA | 0.237 |
| AAAAGCCC | -0.113 |
| TATTGCAA | 0.246 |
| TAGGAACA | 0.316 |
| AATACATC | 0.297 |
| GATCTGCA | -0.215 |

| Sequence | PBM E-score |
| --- | --- |
| GGACACAA | 0.163 |
| AGATCTTG | -0.00564 |
| CTGGAATA | 0.355 |
| AATGCGAT | -0.0207 |
| CTCAGAGC | -0.191 |
| TACTCACA | 0.158 |
| GCAGCGTA | -0.106 |
| AGGATGCA | -0.0489 |
| CATAAATA | 0.169 |
| AACAATTG | 0.115 |
| CTTATTTA | 0.106 |
| ATAATCAG | 0.092 |
| AAAAGACC | -0.141 |
| GATATTCA | 0.12 |
| CTTGTAGA | -0.145 |
| AATTGTTG | 0.114 |
| AATGATAA | 0.192 |
| AACAGATA | 0.096 |
| ACATAGCG | 0.0674 |
| ACTATATC | 0.229 |
| GCGTGAAA | 0.0243 |
| CCCATCCC | -0.23 |

| Sequence | PBM E-score |
| --- | --- |
| ATAGATAA | 0.28 |
| GTGGCTGA | -0.183 |
| TAAATTTA | 0.289 |
| AGGTGAGC | -0.172 |
| TACTAGTA | 0.377 |
| AACATACA | 0.179 |
| GATTATCA | 0.19 |
| CCGGATAA | 0.454 |
| ATAATTTG | 0.35 |
| CCTTGGCC | -0.318 |
| AGAAATTA | 0.352 |
| GATAAACC | 0.236 |
| GCTATTAC | -0.0504 |
| CAAACTTA | 0.191 |
| AATAGTAG | 0.201 |
| AATAGTAT | 0.293 |
| GACTGCAC | -0.221 |
| ATAGTTCC | 0.25 |
| CTATCTGC | -0.0829 |
| ACAAAAAC | 0.243 |
